From ChEMBL document CHEMBL3988442, “University of Dundee, Small-Polar-MMV Screening Library” (2021)
The whole screen tested about 53,000 compounds, of which about 900 (1.7%) showed an effect of 50% or more. The full list was thinned out, with strong results kept by preference.

system: Mycobacterium tuberculosis; assay: Cornell - Phenotypic assay to identify agents that inhibit growth of Mycobacterium tuberculosis; format: functional; design: scale not given: direction of the effect not stated beside the values; conditions: 10 mM as filed; unlikely as a test dose

Row | SMILES | Percent Effect [%]
1 | c1ccc(CCN2CC(n3cccn3)C2)nc1 | -9.048
2 | CC(=O)NCCNc1nc(-c2ccccn2)nc2c1c(C)nn2C | 12.46
3 | CN(CCOc1cccc(F)c1)CC(=O)Nc1ccncc1 | 22.43
4 | O=C(C1CC1)N1CCCC(C2=Nc3ccccc3S(=O)(=O)N2)C1 (stereo not drawn) | 29.99
5 | Cc1cnn(CC(C)NCc2csc(-c3cccs3)n2)c1 (stereo not drawn) | 3.673
6 | Cc1ccc(F)cc1S(=O)(=O)Nc1cnc(N2CCCC2)nc1 | 13.98
7 | CN1CC2(CCCN(Cc3cccc(Oc4ccccc4)c3)C2)OC1=O (stereo not drawn) | 2.197
8 | C/N=C1/c2cc3cc(OC)ccc3n2CCN1Cc1ccccc1.Cl | 57.78
9 | Fc1cnc(N2CC3(CCN(Cc4ccsc4)C3)C2)nc1.O=C(O)C(F)(F)F | 30.35
10 | O=C(NCc1ccccc1Cn1cncn1)C1CCCC1 | 0.5526
11 | CNc1ccc(C2CN(c3nc(C)cc(C)n3)CCO2)nc1 (stereo not drawn) | 51.49
12 | CCCNC(=O)NC(=O)CNc1c(F)cccc1N1CCCC1 | -0.2754
13 | Cc1nn(C)cc1-c1cc(C(F)(F)F)nc(NC2CCN(C)CC2)n1 | 11.83
14 | CCc1csc(CNc2nc3c(s2)c(C)nn3C)n1 | -15.98
15 | O=C(O)C1(Oc2ccc3ccccc3c2)CCN(c2ncccn2)CC1 | 20.42
16 | CCn1nc(NC(=O)Cn2ccc(C(C)=O)n2)c2ccccc21 | 6.087
17 | O=C(NCCNC(=O)c1scnc1Cl)c1ccccc1Cl | 2.223
18 | Cc1ccc(-c2nc(CN3CC(n4nc(C)cc4C)C3)no2)cc1 | 102.5
19 | O=C(O)c1ccc(S(=O)(=O)Nc2c(F)cccc2-n2cccn2)cc1 | 7.087
20 | Cc1cnn(CC2CCCN2C(=O)c2cccc(S(C)(=O)=O)c2)c1 (stereo not drawn) | 1.06
21 | COCc1cc(N2CCc3onc(-c4cccc(OC)c4)c3C2)ncn1 | 25.42
22 | CNc1cccc(C2CN(C(=O)CNS(C)(=O)=O)CCO2)n1 (stereo not drawn) | -23.18
23 | O=C(c1cnc(O)c(Cl)c1)N1CCCC(c2nccs2)C1 (stereo not drawn) | -10.54
24 | O=C(CCn1nc(C(F)(F)F)c(Cl)c1C1CC1)NN1CCOCC1 | 6.641
25 | Cc1cc(=O)n2ncnc2n1CC(O)c1cc(F)ccc1F (stereo not drawn) | -70.76
26 | CCOCC(=O)Nc1ncn(Cc2cccc(Br)c2)n1 | -12.98

Row | SMILES | Percent Effect [%]
27 | O[C@@H]1CN(Cc2cc(Cl)cc3cccnc23)C[C@@H]1O | 5.63
28 | COCCNS(=O)(=O)c1ccc(CNc2ncccc2C#N)cc1 | 9.617
29 | Cc1cc2c(cc1Cl)C=CC1(CCN(CC(=O)N3CCCC3)CC1)O2 | 63.41
30 | Cc1noc(C)c1CNC(=O)Nc1ccc(N2CCOC(C)C2)cc1 (stereo not drawn) | 103.9
31 | COCCOc1ccc(NC(=O)N(CCO)C2CC2)cn1 | 5.522
32 | CN(C)C(=O)c1cncnc1-c1ccc(CNC(=O)C2CC2)cc1 | 37.26
33 | CNC(=O)C1CN(Cc2ccc(C#N)cc2F)c2ccccc2O1 (stereo not drawn) | 105.9
34 | NS(=O)(=O)c1ccc(N2CCN(CCCc3cn[nH]c3)CC2)cc1 | -32.06
35 | Cc1nc(-c2cc(C(=O)O)co2)cs1 | 58.57
36 | Cc1csc(Nc2cc(C3CN(c4ccncn4)C3)nc(C)n2)n1 | 23.54
37 | Cc1cccc(-c2nc(CN3CC(n4nc(C)cc4C)C3)no2)c1 | 18.28
38 | CS(=O)(=O)N1CCN(Cc2ccc(F)cc2Br)CC1 | 31.68
39 | CCOC(=O)CC(c1ccc(OC)c(OC)c1)c1c(O)n[nH]c1C (stereo not drawn) | 17.75
40 | COc1ncccc1CNC(=O)NC(C)Cn1cccn1 (stereo not drawn) | -6.466
41 | O=C(C1CCC1)N1CCCn2nc(CNc3ncccn3)cc2C1 | 5.205
42 | COCc1nc(CNc2cccc(-c3nc(C)c(C)o3)c2)cs1 | 46.4
43 | Br.COc1ccc(C(=O)CN(C2=NCCCCC2)c2ccccc2)cc1 | 15.77
44 | Cn1cccc1C(=O)N1CCC2(CC1)COC(COc1ccccn1)C2.O=C(O)C(F)(F)F (stereo not drawn) | 9.973
45 | Cn1nccc1NC(=O)CN1CCc2sccc2C1 | -1.554
46 | CCn1cc(C(=O)NCc2csc(C3CC3)n2)c(C)n1 | 26.12
47 | CCc1cc(NCCN2CCNC2=O)n2nccc2n1 | -6.964
48 | CC(=O)Nc1nc(C(=O)NC(C)c2cccnc2)cs1 (stereo not drawn) | -20.46
49 | COCCn1ccc2c(C(=O)NC(C)C)cccc21 | 10.53
50 | CCCn1nnc(NCc2cc(Br)cc(Br)c2OC)n1 | 40.71
51 | COCCN1CCC(CNC(=O)C2(c3ccc(Br)cc3)CCCC2)C1 (stereo not drawn) | 15.91
52 | Cc1cc(F)ccc1N1CCCC(NC2CCSCC2)C1=O (stereo not drawn) | -0.6719

Row | SMILES | Percent Effect [%]
53 | NC(=O)C(NC(=O)COC1CCCC1)c1ccccc1 (stereo not drawn) | 21.89
54 | Cn1nc(Br)c2c(NCCCS(N)(=O)=O)ncnc21 | 24.15
55 | CCN(C)C(=O)c1cc(-c2ccn(C(C)C)n2)n2ccccc12 | 68.36
56 | O=C(N[C@@H]1CCC[C@@H](N2CCCC2)[C@@H]1O)c1cnn2cccnc12 | -2.756
57 | CCN(CC)c1nc(Nc2cccc(C(=O)O)c2)nc2ccccc12 | -13.69
58 | Cc1ccc(CN(CC(=O)NCC2CCOC2)c2ccc(F)cc2)o1 (stereo not drawn) | 104.7
59 | c1ccc(CN2CCC(Nc3ncnc4c3CCNCC4)C2)cc1 (stereo not drawn) | 21.59
60 | Cc1cc(C)n(C2CN(Cc3noc(C4CC4)n3)C2)n1 | 7.043
61 | COc1ncc(C(=O)NCc2ccc(Br)cc2)cn1 | 25.41
62 | COCc1nc2cc(NCc3sc(C)nc3C)ccc2o1 | 97.37
63 | COc1ccc(OCc2cc(C(=O)N3CCCCO3)n[nH]2)c(Cl)c1 | 106.4
64 | N#Cc1c(Cl)nsc1NCc1ccc(N2CCSCC2)cc1 | 23.04
65 | CN1CC(=O)N(c2ccsc2)CC12CCN(S(=O)(=O)C1CC1)C2.O=C(O)C(F)(F)F (stereo not drawn) | 6.764
66 | O=C1CC(N2CCN(c3ccc(F)cc3)CC2)C(=O)N1Cc1cccs1 (stereo not drawn) | 42.8
67 | CNc1cc(CCNC(=O)c2cccnc2)nc(-c2ccncc2)n1 | -1.38
68 | COc1ccc(N(c2ccc(OC)cc2)c2ccc(C(=O)O)s2)cc1 | 27.51
69 | COc1ncc(-c2cc(NCCN(C)C)nc3[nH]ccc23)c(OC)n1 | -22.77
70 | Cc1cc(C)nc(N2CCC(C(=O)O)(n3ccc(C(C)(C)C)n3)CC2)n1 | 67
71 | CCOc1cccc2c1OCC(C(=O)NS(=O)(=O)c1ccc(Br)s1)=C2 | -17.73
72 | O=C(c1cc(-c2ccco2)cs1)N1CCCC1 | 81.62
73 | O=C(Nc1ccc(Br)cc1F)c1cc(CN2CCOCC2)on1 | 74.1
74 | CCNC(=O)[C@@H]1C[C@@H](NC(=O)c2cc(C)on2)CN1Cc1ccccn1 | -5.653
75 | COc1ccccc1CNCc1nn(-c2ccccc2)c2c1CCC2 | 75.02
76 | O=C(NCC1CCOC1)c1cc(-c2ccc(Cl)cc2)n[nH]1 (stereo not drawn) | -7.527
77 | CCOCC1CN(Cc2cnn(C)c2)Cc2ncn(C)c21 (stereo not drawn) | 21.37
78 | COC(=O)C1=NOC(Cc2cc(OC)c3c(c2)OCO3)C1 (stereo not drawn) | 104.6

Row | SMILES | Percent Effect [%]
79 | CCCc1cc(=O)[nH]c(SCc2ccccn2)n1 | -4.123
80 | CC(C)(CC(=O)Nc1cccc(Oc2ccccn2)c1)C(=O)O | -19.67
81 | Cc1cc(C)nc(N2CCC(c3noc(C)n3)CC2)n1 | -1.548
82 | Cc1ccc(-c2nc(CCNCc3ccncc3)co2)cc1 | 55.33
83 | COc1nccnc1-c1cc(NC2CCCC2)nc2[nH]ccc12 | 101.6
84 | CC(C)NC(=O)[C@@H]1CN(C(=O)C2CC2)C[C@]12Cc1ccccc1C(=O)N2 | 41.43
85 | Cc1cnn(C2CCCN(C(=O)c3ccnc(-n4cncn4)c3)C2)c1 (stereo not drawn) | -11.26
86 | CC1(C(N)=O)CN(S(=O)(=O)c2cccc(F)c2)CCO1 (stereo not drawn) | -8.727
87 | COC(=O)C(NC(=O)COC1CCCCC1)c1ccccc1 (stereo not drawn) | 43.33
88 | Cc1cc(C)cc(C(=O)N2CCN(C(=O)N(C)C)CC2(C)C)c1 | 26.69
89 | COc1ccc(CNC(Cc2ccsc2)c2ccc(C)cn2)cc1OC.Cl (stereo not drawn) | 26.36
90 | Br.CCOc1ccc(N(CC(=O)c2ccccc2)C2=NCCCCC2)cc1 | 104.2
91 | Cc1cc(NC(=O)CN2CCCC2c2noc(C3CC3)n2)n(C)n1 (stereo not drawn) | -35.39
92 | c1cncc(O[C@H]2COCCN(C3CCC3)C2)c1 | 18.67
93 | O=c1[nH]c(CCN2CCN(CC(F)(F)F)CC2)nc2ccccc12 | 106.7
94 | CC(NC(=O)OC(C)(C)C)c1nnc(S(=O)(=O)Cc2ccccc2Cl)o1 (stereo not drawn) | 105.8
95 | COC[C@@]12CCO[C@@H]1CCN(C(=O)Cc1ccccc1C)C2 | 7.914
96 | Cc1cn2c(n1)CCC(NC(=O)CNS(C)(=O)=O)C2 (stereo not drawn) | -12.28
97 | COc1ccc2c(c1)OCC(Cc1ccc(N)nc1C)C2 (stereo not drawn) | 38.23
98 | Cc1nn(CCO)c(C)c1CNC1CCCCc2ccccc21 (stereo not drawn) | 11.7
99 | CCN(CC)C(=O)CCc1c(C)nc2cc(O)nn2c1C | 7.759
100 | Cc1ccc(NCC2(O)CCNCC2)cc1C | -25.1
101 | COc1cccc(OC2CN(C(=O)c3sccc3C)C2)c1 | 55.64
102 | CCCC(=O)N1CCOC2(COCCN(CC(=O)NC)C2)C1.O=C(O)C(F)(F)F (stereo not drawn) | 6.771
103 | Fc1ccccc1CN1CCCN(c2ncnc3[nH]ccc23)CC1 | 14.79
